Measurements from PubChem BioAssay AID1508611 (The Scripps Research Institute Molecular Screening Center, 2020).
The whole screen tested about 6,700 compounds, of which about 20 (0.3%) were called active. This is one part of a sample in which actives are shown more often than they occur. Values without a mark were called inactive.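 How the source made its calls: active means mean percent activation in the counterscreen above 29.09%; inactive means the rest.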

Each compound was assayed against Glucose-dependent insulinotropic receptor (Homo sapiens) (UniProt Q8TDV5) (assay: GPR119 activators in beta-arrestin cells, counter-screen for GPR151 activator project, cell-based, PathHunter beta-arrestin, luminescence, triplicate (AID 1508611;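 further: counterscreen on off-target GPR119 to flag nonselective hits from the GPR151 activator screen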)). Settings: 90 min, at 11.2 µM, active compounds read high, 0 = compound-well median, 100 = enzyme-acceptor control.
Chain of Glucose-dependent insulinotropic receptor (Homo sapiens) (Q8TDV5 whole entry, looked up): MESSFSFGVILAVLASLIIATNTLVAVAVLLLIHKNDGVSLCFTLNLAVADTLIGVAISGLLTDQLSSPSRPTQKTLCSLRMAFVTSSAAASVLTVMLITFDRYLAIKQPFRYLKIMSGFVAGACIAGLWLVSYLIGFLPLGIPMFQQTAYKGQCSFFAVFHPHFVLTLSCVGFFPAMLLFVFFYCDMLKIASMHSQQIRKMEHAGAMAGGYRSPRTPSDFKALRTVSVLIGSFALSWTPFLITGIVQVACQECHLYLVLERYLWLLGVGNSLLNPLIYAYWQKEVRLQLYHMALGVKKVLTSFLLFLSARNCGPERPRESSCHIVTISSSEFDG

In order of rising activation:
1. COc1ccc(OC)c(NC(=S)Nc2ccccn2)c1  -19.3%
2. O=C(N/N=C/c1cccc(Cl)c1Cl)c1cccs1  -19.1%
3. O=C(c1cc([N+](=O)[O-])ccc1NC1CCCCC1)N1CCOCC1  -18.9%
4. O=C(N/N=C/c1cc(Cl)ccc1O)c1cc(-c2ccccc2)n[nH]1  -13.8%
5. COC(=O)NNC(=S)Nc1cc(S(=O)(=O)N(C)C)ccc1C  -12.9%
6. CC(/C=N\NC(=O)CSc1nc(C)cc(C)n1)=C\c1ccccc1  -12.7%
7. CCN(CC)C(=O)C1CCCN(c2cccc(C(=O)NCCc3ccc(OC)cc3)n2)C1 (stereo not given)  -12.6%
8. Cc1ccc(-c2nnc(N3CCOCC3)c3ccccc23)cc1S(=O)(=O)N1CCN(C)CC1  -11.5%
9. Cc1nc2cc(C(=O)NCc3ccc4c(c3)OCO4)ccc2n1-c1ccc(OCc2ccccc2)cc1  -11.3%
10. COCCNC(=S)N1CCN(c2ccccc2OC)CC1  -11.2%
11. O=C(CN1C(=O)S/C(=C\c2ccc(Cl)s2)C1=O)Nc1ccccc1F  -11%
12. O=C(COc1ccc(S(=O)(=O)NCCc2ccccc2)cc1)NC1CC1  -10.3%
13. COc1ccc(/C=C(\C#N)C(=O)Nc2cccc(S(=O)(=O)N3CCCCC3)c2)cc1  -10.3%
14. C=CCN(c1ccc(C(=O)Nc2ccc(OCc3ccccc3)cc2)cc1)S(C)(=O)=O  -10.1%
15. COc1ccc(C(=O)Nc2sc3c(c2C(N)=O)CCCC3)cc1  -10%
16. COc1ccc(Br)cc1C(=O)NCC1COc2ccccc2O1 (stereo not given)  -9.64%
17. COCC(=O)Nc1c(I)c(C(=O)NCC(O)CO)c(I)c(C(=O)N(C)CC(O)CO)c1I (stereo not given)  -9.51%
18. Cc1cc(Nc2ccc(F)cc2)n2cnnc2n1  -9.37%
19. CCOC(=O)C1=C(CC)OC(N)=C(C#N)C1c1ccc(C(F)(F)F)cc1 (stereo not given)  -9.1%
20. COc1ccc(C(=O)Cc2cc3ccccc3oc2=O)c(OC)c1  -8.7%
21. CCOc1ccc(C(=O)Nc2nnc(CC)s2)cc1[N+](=O)[O-]  -8.62%
22. Oc1ccc(Cn2cc[nH]c2=S)cc1  -8.52%
23. N#Cc1ccc(N2CCN(CCCNC(=O)Nc3ccccc3)CC2)cc1  -8.24%
24. CCCCc1ccc(N=Cc2nc(-c3cccc4ccccc34)oc2O)cc1  -7.98%
25. CC(=O)Oc1cccc(N2C(=O)C3C4c5ccccc5C(C)(c5ccccc54)C3C2=O)c1 (stereo not given)  -7.48%
26. O=C(COc1ccc([N+](=O)[O-])cc1)Nc1ccc2oc(-c3cccc(F)c3)nc2c1  -7.11%
27. COc1nc(Nc2ccccc2)nc(-c2c(C)noc2C)n1  -7.06%
28. C=CCNC(=O)C(=O)NCC1OCCCN1S(=O)(=O)c1ccccc1 (stereo not given)  -6.88%
29. COc1ccccc1C1C(C(N)=O)=C(C)Nc2nc(CCCO)nn21 (stereo not given)  -6.42%
30. CCN(CC)S(=O)(=O)c1ccc(C)c(NS(=O)(=O)c2cccc(C#N)c2)c1  -6.36%
31. O=C(CCc1ccccc1)Nc1cccc(C(=O)N2CCOCC2)c1  -6.29%
32. Clc1ccccc1C1C=C(c2ccc(I)cc2)Nc2nnnn21 (stereo not given)  -6.17%
33. CCN1CCCC1CNc1nc(=S)[nH]c2ccccc12 (stereo not given)  -5.74%
34. CC12CCC(C(=O)Nc3ncc(Cl)cc3Cl)(CC1=O)C2(C)C (stereo not given)  -5.44%
35. C=CCN1C(=O)CC(C(=O)OC)C12CCN(C1CCN(C(=O)OCC)CC1)CC2 (stereo not given)  -5.11%
36. COc1ccc(-c2nnc(SCCC#N)o2)cc1  -4.81%
37. CCOc1ccc(N2C(=O)C3C4c5ccccc5C(C(C)O)(c5ccccc54)C3C2=O)cc1 (stereo not given)  -4.77%
38. CC(C)CCSc1nc2c(c(=O)n1Cc1ccco1)C1(CCCCC1)Cc1ccccc1-2  -4.2%
39. C#CCOc1ccc(Br)cc1/C=C1\NC(=S)N(C)C1=O  -3.86%
40. CC(C)N1CCc2c(sc(NC(=O)Cc3ccccc3)c2C#N)C1  -3.52%
41. COc1ccccc1NC(=O)NCc1nc(-c2ccc(OC)c(OC)c2)no1  -3.49%
42. CCC(C)Nc1nc2c(c(=O)[nH]c(=O)n2C)n1CC(O)COC(C)C (stereo not given)  -3.29%
43. CS(=O)(=O)N(CC(=O)Nc1ccc(F)cc1F)c1ccc(F)cc1  -2.79%
44. CCc1ccc(-n2c(C)c(C)n3c4c(=O)n(CC)c(=O)n(C)c4nc23)cc1  -2.08%
45. CCOc1cc2c(cc1OCC)C(c1ccc3ccccc3c1)NCC2 (stereo not given)  -1.89%
46. c1ccc(-c2nc(-c3cccs3)[nH]c2-c2cccs2)cc1  -1.67%
47. CSc1nc(N)nc2nc[nH]c12  -1.61%
48. CSc1ncc(C(=O)NCCc2c[nH]c3ccccc23)c(C)n1  -0.1%
49. Cc1ccc(NCC(=O)N/N=C\c2ccc(I)o2)cc1  -0.01%
50. CCC(=O)Nc1cc(C(=O)O)ccc1C  0.03%
51. CCCCOc1ccccc1CNCC  0.16%
52. Cc1ccc(C(C)C)c(OCCCn2ccnc2)c1  0.47%
53. CCCN1C(=O)c2ccc(C(=O)Nc3ccc(C(C)=O)cc3)cc2C1=O  0.52%
54. COc1cc(NC(=O)c2sc3ncnc(N4CCCCC4)c3c2C)cc(OC)c1OC  0.56%
55. O=C(CCc1nnc(CCCCc2ccccc2)o1)N1CCC(N2CCSCC2)CC1  0.58%
56. O=C(Cc1cccs1)NCCC1=CCCCC1  0.59%
57. CCN1/C(=C/c2ccc3cc(C)ccc3[n+]2CC)Sc2ccc(-c3ccccc3)cc21  0.91%
58. CC1(c2ccccc2NC(=O)c2ccc([N+](=O)[O-])cc2)CC1  0.99%
59. O=C(CCn1cnc2c(cnn2-c2ccc(F)cc2)c1=O)NCCC1=CCCCC1  1.14%
60. O=C(CC1C(=O)NCCN1Cc1ccc2ccccc2c1)NCCCn1cccn1 (stereo not given)  1.24%
61. Cc1cc(N2CCOCC2)ccc1C=C1C(=O)c2ccccc2C1=O  1.45%
62. CCc1ccc(NS(=O)(=O)c2ccc(Cl)cc2)cc1  1.55%
63. CN1CC(=O)N2CCN(C(=O)OCc3ccccc3)C[C@@H]2C1=O  1.78%
64. CC(C)(C)OC(=O)N1CCC[C@H](Cn2cc(C(=O)O)nn2)C1  2%
65. COCCNC(=O)c1cc2c(=O)n3ccccc3nc2n(CCc2ccccc2)c1=N  3.06%
66. CCc1nnc2n1N(C(C)=O)C(c1ccc3c(c1)CCCC3)=C(C(C)=O)S2  3.36%
67. COc1ccc(OC)c(NC(=O)CSc2nnc3[nH]c(=O)c(C)c(C)n23)c1  3.38%
68. CC(=O)NC(CC(=O)O)c1ccc(F)cc1 (stereo not given)  3.48%
69. O=C(Nc1ccc2[nH]ncc2c1)N1CCCNCC1  3.8%
70. COCCN1C(=O)CC(CC(=O)NCc2nc3ccccc3[nH]2)(c2ccccc2C)C1=O (stereo not given)  3.87%
71. Brc1cnc(NC2CCCCC2)nc1  4.03%
72. COc1ccccc1C(=O)N/C(=C\c1ccc2c(c1)OCO2)C(N)=O  4.53%
73. COc1cccc(C(=O)NC(=S)Nc2ccc(OC)cc2OC)c1  5.05%
74. COCCNC(=O)CSc1nccn1Cc1ccco1  5.14%
75. O=C(COc1ccc(Br)cc1CO)NCC(F)(F)F  5.45%
76. CCOc1ccc(NC(=O)COc2cccc(C)c2C)cc1  6%
77. CC1CCN(C(=O)C(NS(=O)(=O)c2ccc3c(c2)oc(=O)n3C)C(C)C)CC1 (stereo not given)  6.52%
78. COc1cccc(-c2nnc(NC(=O)CSc3ccccc3)o2)c1  6.53%
79. CCOC(=O)c1ccc2nc(NC(=O)CSc3nc4ccccc4[nH]3)sc2c1  6.61%
80. CC(C)C(=O)NC(C)c1nnc2n1CCN(Cc1ccc3cccnc3c1)CC2 (stereo not given)  6.65%
81. Cc1ccc(C2=NC(c3cc(Br)ccc3F)NC(c3cc(Cl)ccc3O)C2)cc1 (stereo not given)  6.67%
82. Cc1ccc(N2C(=O)CC(N3CCN(Cc4ccc(Cl)cc4)CC3)C2=O)cc1Cl (stereo not given)  6.82%
83. Cc1ccc(S(=O)(=O)Cn2nnnc2CN2CCN(c3ccccc3F)CC2)cc1  8.39%
84. CC(=O)Cn1c(=O)c2c(nc3n2CCCN3c2ccc(Br)cc2)n(C)c1=O  8.64%
85. O=[N+]([O-])c1ccc2ncnc(Nc3cccc(C(F)(F)F)c3)c2c1  9%
86. O=C1CCC(CCNCCOc2ccccc2)N1CCc1ccccc1 (stereo not given)  12.1%
87. CC(=O)Nc1nnc(CCOCC(C)OCCc2nnc(NC(C)=O)s2)s1 (stereo not given)  12.3%
88. COc1cccc(C2SCC(=O)N2c2cccc(C)c2)c1OC (stereo not given)  13.2%
89. O=S(=O)(c1ccc(F)cc1)N1CCN(CCCc2ccccc2)CC1  15.2%
90. COc1cccc(/C=C2/C(=O)NC(=O)N(c3ccccc3F)C2=O)c1  15.2%
91. Cc1cnc(Nc2ccc(N3CCOCC3)cc2)nc1NCc1cccc(C(F)(F)F)c1  15.3%
92. Cc1nc2nc(SCc3ccc([N+](=O)[O-])cc3)nn2c(C)c1Cc1c(F)cccc1Cl  15.8%
93. CCOC(=O)Cc1coc(NC(=O)c2ccc(Cl)cc2)n1  16.4%
94. COc1cccc(/C=C(\C#N)c2nc3ccc(C)cc3[nH]2)c1OC  17.6%
95. O=C(Nc1cccc(N2CCC(NCc3ccon3)CC2)c1)c1cccnc1  18.2%
